GALR2 antag = GALR2 antagonists in receptor-expressing cells, primary screen; antagonist mode; inhibition, % at 4 µM; Galanin receptor type 2 (Homo sapiens), O43603; 0.39% of 140,000 active; in the data active = inhibition above about 27%;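 also: cells stimulated with galanin 1-16 at roughly its EC80; 0% = agonist challenge control and 100% = basal control without agonist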
Target sequence (O43603 whole entry, looked up): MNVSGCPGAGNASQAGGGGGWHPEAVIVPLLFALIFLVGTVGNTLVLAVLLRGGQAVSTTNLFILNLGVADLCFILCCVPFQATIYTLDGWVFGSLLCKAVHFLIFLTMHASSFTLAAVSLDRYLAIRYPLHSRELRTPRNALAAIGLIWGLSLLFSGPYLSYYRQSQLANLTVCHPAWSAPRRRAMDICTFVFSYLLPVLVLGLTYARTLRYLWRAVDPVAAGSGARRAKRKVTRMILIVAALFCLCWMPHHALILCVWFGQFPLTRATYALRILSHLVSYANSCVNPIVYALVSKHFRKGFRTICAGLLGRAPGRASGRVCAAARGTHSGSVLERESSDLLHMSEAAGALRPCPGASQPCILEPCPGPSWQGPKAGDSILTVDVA
CD11b adhes inh = inhibitors of CD11b/CD18 adhesion to fibrinogen, primary screen, K562 cells, luminescence. Integrin beta-2 (Homo sapiens) + Integrin alpha-M (Homo sapiens), P05107+P11215. ATPlite luminescence; Mn2+ added to activate the integrin. inhibition, % at 10 µM. 0.54% of 93,000 active;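 active = primary inhibition of 50% or more at 10 µM, then 40% or more on retest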
S1P2 agonist = S1P2 receptor agonists, primary screen, cell-based; Sphingosine 1-phosphate receptor 2 (Homo sapiens), O95136; S1P2-expressing cell line, agonist reporter read-out; activation, % at 4.5 µM; 0.46% of 97,000 active; AID 729, 2007; in the data active = activation above about 16%;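 also: 0% = vehicle low control and 100% = maximal reference agonist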
S1P2 blocker = human S1P2 receptor antagonists, primary screen, cell-based | Sphingosine 1-phosphate receptor 2 (Homo sapiens), O95136 | cell-based S1P2 antagonist assay, inhibition at 5 uM | inhibition, % at 5 µM | 0.21% of 97,000 active | AID 736, 2007; in the data active = inhibition above about 45%;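 also: CRE beta-lactamase reporter cells expressing human S1P2 stimulated with S1P; 0% = agonist at EC80 alone and 100% = agonist plus reference antagonist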
Mac1 fbg enh = enhancers of CD11b/CD18 adhesion to fibrinogen, primary screen, K562 cells, luminescence; Integrin beta-2 (Homo sapiens) + Integrin alpha-M (Homo sapiens), P05107+P11215; ATPlite luminescence; activation, % at 10 µM; 0.07% of 93,000 active;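 active = 10 µM primary screen giving 50% or more activity, confirmed by 40% or more on retest at that dose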
GALR2 ag = GALR2 receptor agonists, primary screen, cell-based. Galanin receptor type 2 (Homo sapiens), O43603. GALR2-expressing cells, agonist activation read-out. activation, % (concentration not given with the values). 0.48% of 140,000 active; in the data active = activation above about 5%, passing the limit was not always enough;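 also: 0% = vehicle buffer wells and 100% = reference agonist at full effect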
Numbers without * were called inactive; x = no result shown. Only some compounds are listed: those with a hit (about 1.5% of all), similar ones and a draw of the others.

SMILES	GALR2 antag	CD11b adhes inh	S1P2 agonist	S1P2 blocker	Mac1 fbg enh	GALR2 ag
O=C(CCn1c(SCC(=O)NCc2ccco2)nc2ccccc2c1=O)NCCc1ccccc1	-6	-8	0	15	-4	-1
CCc1cccc(CC)c1NC(=O)COC(=O)c1ccccc1-c1nc2ccccc2s1	8	-7	x	x	2	-2
CCCOc1ccccc1Cn1c(=O)oc2ccc(C)cc21	14	-40	4	-15	5	0
Cc1cccc(C(=O)NC(=S)NNC(=O)c2ccccc2Cl)c1	9	x	x	x	x	0
COC(=O)c1sc(N)c(C(=O)OC)c1CSc1nc2sc3c(c2c(=O)n1C)CCC3	14	x	27*	-29	x	-2
COCCCNC(=O)c1c(N)n(-c2ccc(S(N)(=O)=O)cc2)c2nc3ccccc3nc12	4	-3	10	-20	-5	3
COc1ccc2sc(SCCCS(=O)(=O)O)[n+](CCCS(=O)(=O)[O-])c2c1	1	-3	x	x	-1	0
O=C(/C=C/c1ccccc1F)c1cccc([N+](=O)[O-])c1	-3	x	x	x	x	-1
c1ccc(-c2nc3ccccn3c2NCc2ccc3c(c2)OCO3)cc1	0	x	174*	6	x	-2
Cc1cc(-c2nnc(SCC(=O)NC3CCCC3)o2)no1	1	-4	70*	15	-3	-1
CC(C)c1ccc(-c2nc(N3CCCCCC3)nc3n[nH]c(N)c23)cc1	-3	19	-5	5	3	-3
Cc1ccc(OCC(O)CN2CC3(C)CC2CC(C)(C)C3)cc1 (stereo unspecified)	9	5	x	x	-2	1
CC(=O)Nc1ccc(-c2nnc(SCC(=O)c3ccc4c(c3)Cc3ccccc3-4)n2C)cc1	-31	x	-4	-9	x	4.9*
CCCOc1ccc(C2C(C(=O)OC)=C(C)N=C3SCCC(=O)N32)cc1OCC (stereo unspecified)	-9	-6	25*	-41	-2	1
O=C(CSc1ccc2ccccc2c1)Nc1ccc(S(=O)(=O)Nc2nccs2)cc1	5	x	x	x	x	0
COc1ccc(C2C=C(c3cccs3)Nc3nc(CCCO)nn32)cc1 (stereo unspecified)	30*	1	-14	37	0	-2
COc1ccc(NS(=O)(=O)c2ccc(-n3nnc4ccccc43)c([N+](=O)[O-])c2)cc1	2	7	-4	1	0	-4
CC(C)(C)c1ccc(C(=O)NNC(=O)c2cccc(Br)c2)cc1	-9	-4	23*	21	-4	1
COCCCn1c(=N)c(C(=O)NCC2CCCO2)cc2c(=O)n3ccccc3nc21 (stereo unspecified)	-10	-7	24*	-31	1	19*
O=C(c1ccc(Cl)cc1)N1CCC(O)(CSc2ccc(Cl)cc2)CC1	1	x	-8	5	x	-3
Cc1ccc(-c2nnn(CC(=O)N3CCCc4ccccc43)n2)cc1	-6	x	-6	9	x	-2
CCCCN1C(=O)c2ccc(C(=O)NC3=NCCS3)cc2C1=O	-4	14	0	-10	-6	0
Nc1c(C(=O)NCCN2CCOCC2)c2nc3ccccc3nc2n1CCc1ccccc1F	-19	4	45*	-38	0	5.3*
O=[N+]([O-])c1cc(-c2ncccn2)cs1	-10	x	x	x	x	0
COc1ccc(/C=N/n2cnnc2SCCO)cc1OC	-21	-3	19*	-29	1	0
SMILES	GALR2 antag	CD11b adhes inh	S1P2 agonist	S1P2 blocker	Mac1 fbg enh	GALR2 ag
CCc1ccc(-c2cc(C(=O)Nn3cnnc3)c3ccccc3n2)cc1	-3	78*	0	-13	-7	0
COCCn1c(-c2ccc(OC)cc2)cnc1SCC(=O)Nc1cccc2ccccc12	-5	-7	-3	-10	0	1
COc1cc(-c2nnc(COC(=O)c3c4c(nc5ccccc35)CCCC4)o2)cc(OC)c1OC	-2	x	43*	-21	x	-1
C/C(=N\NC(=O)c1cccs1)C(C)(C)C	3	x	x	x	x	-1
Cc1cccc2sc(NNC(=O)c3cc(-c4cccs4)nc4ccccc34)nc12	-6	x	x	x	x	-1
Cc1c(NC(=O)Cc2ccccc2)cccc1C(=O)NN1C(=O)c2ccccc2C1=O	5	-9	x	x	8	1
CC(C)NC(=S)N/N=C/c1cc(Br)ccc1O	8	x	x	x	x	-2
